The other results are listed elsewhere or left out. The true hit rate is not given.
Target: furin, P09958
Assay: furin cleavage Z-score vs untreated control; higher = more cleavage, active = 3.5 or more, inactive = 1 or less, 8 variable residues between constant flanks
Method: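 Multiplexed peptide-cDNA fusion cleavage assay. 8-mer variable peptides flanked by constant Cys-Ala (N-term) and Ala-Gly-Asn-Ala-Ser-Ala-Ser-Ala (C-term) and conjugated to a cDNA oligonucleotide were bead-immobilised via the N-terminus. They were treated with purified furin at a 1:10 enzyme:substrate ratio in 50 mM HEPES pH 7.5, 1 mM CaCl2, 100 mM NaCl for 7.5, 15 or 30 min. Released cDNA was counted by next-generation sequencing, and log counts versus no-furin controls were lowess-adjusted and converted to robust Z-scores.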

furin, P09958, sequence (P09958 whole entry): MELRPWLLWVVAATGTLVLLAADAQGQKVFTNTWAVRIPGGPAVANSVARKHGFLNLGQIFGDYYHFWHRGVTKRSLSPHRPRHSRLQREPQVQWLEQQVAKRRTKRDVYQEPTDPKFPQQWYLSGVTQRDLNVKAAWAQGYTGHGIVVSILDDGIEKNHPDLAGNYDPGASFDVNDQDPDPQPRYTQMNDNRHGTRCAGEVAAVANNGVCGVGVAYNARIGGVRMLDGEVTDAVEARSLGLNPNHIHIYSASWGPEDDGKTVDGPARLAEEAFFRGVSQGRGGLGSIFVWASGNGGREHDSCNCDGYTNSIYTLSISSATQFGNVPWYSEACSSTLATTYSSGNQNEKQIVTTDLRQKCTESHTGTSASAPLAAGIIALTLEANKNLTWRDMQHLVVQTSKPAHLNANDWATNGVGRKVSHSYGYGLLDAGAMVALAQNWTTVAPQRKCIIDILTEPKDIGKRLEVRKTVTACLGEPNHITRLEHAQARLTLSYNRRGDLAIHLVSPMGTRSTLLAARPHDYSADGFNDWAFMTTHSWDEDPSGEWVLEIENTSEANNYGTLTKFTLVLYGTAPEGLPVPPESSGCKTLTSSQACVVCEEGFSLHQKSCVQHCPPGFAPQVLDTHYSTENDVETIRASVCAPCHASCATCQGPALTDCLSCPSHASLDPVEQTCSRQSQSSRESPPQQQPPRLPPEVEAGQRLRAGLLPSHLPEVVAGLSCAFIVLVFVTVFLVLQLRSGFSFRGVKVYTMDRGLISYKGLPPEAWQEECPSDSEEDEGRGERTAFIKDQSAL

| Sequence | furin cleavage Z-score (7.5 min) | furin cleavage Z-score (15 min) | furin cleavage Z-score (30 min) |
| --- | --- | --- | --- |
| CAFEMEECSQAGNASASA [HC1787] | -0.0244 (inactive) | -1.03 (inactive) | 0.747 (inactive) |
| CAEVPCHRSSAGNASASA [HC2397] | 0.159 (inactive) | 1.25 | 1.43 |
| CALYSRVGRSAGNASASA [FS-617] | 8 (active) | 8.87 (active) | 7.73 (active) |
| CASHSREGRSAGNASASA [FS-1281] | 2.57 | 1.17 | 3.76 (active) |
| CAEVRCHRPSAGNASASA [HC2353] | 1.89 | 0.104 (inactive) | -0.327 (inactive) |
| CAEVCCHRPSAGNASASA [HC2360] | 0.494 (inactive) | 0.659 (inactive) | -0.0079 (inactive) |
| CASTGYPKRSAGNASASA [FS-1616] | 0.639 (inactive) | -0.301 (inactive) | -0.705 (inactive) |
| CAEVRRVGRSAGNASASA [FS-766] | 5.5 (active) | 6.28 (active) | 4.53 (active) |
| CASTGRVGRSAGNASASA [FS-1168] | 4.32 (active) | 6.64 (active) | 7 (active) |
| CAAIFQGPIDAGNASASA [NG8] | -1.22 (inactive) | 0.323 (inactive) | -1.13 (inactive) |
| CAMEECSQNLAGNASASA [HC1761] | -0.233 (inactive) | 0.845 (inactive) | 0.876 (inactive) |
| CAECEVPCHRAGNASASA [HC2460] | 1.55 | -0.187 (inactive) | 2.66 |
| CAPPQRTQRSAGNASASA [FS-1049] | 4.31 (active) | 5.78 (active) | 6.79 (active) |
| CAKPSKLKRSAGNASASA [FS-546] | 7.13 (active) | 8.9 (active) | 7.35 (active) |
| CAHPSPLKRSAGNASASA [FS-597] | -0.0472 (inactive) | 2.27 | 1.02 |
| CAPPQKAKRSAGNASASA [FS-70] | 10.3 (active) | 12.4 (active) | 10.2 (active) |
| CAPAQRLARSAGNASASA [FS-1471] | 10.2 (active) | 11.3 (active) | 9.54 (active) |
| CALPCRPQRSAGNASASA [FS-612] | 0.0451 (inactive) | 0.649 (inactive) | 1.4 |
| CAEIVTSTWVAGNASASA [HC2164] | -0.266 (inactive) | -1.49 (inactive) | 1.35 |
| CAVVCCSMSPAGNASASA [HC2099] | -0.463 (inactive) | -1.06 (inactive) | -1.28 (inactive) |
| CAREARGSSRAGNASASA [FS-2907] | -0.25 (inactive) | -0.261 (inactive) | -1.18 (inactive) |

Reference: the supplement of paper PMC3545927
